# PubChem BioAssay (NCATS)
# Records with an inconclusive call do not appear. A call without a number means that no potency is given here. Unmarked numbers belong to inactive results. Active and inactive are the calls of the source. Calls follow the shape of the dose curve; as a rule, active = well fitted curve in the direction sought with a large enough effect; inconclusive = small, poorly fitted or top-dose-only effect, or another doubt; inactive = no such curve, though single readings can be large; an effect the other way counts as inactive or inconclusive.
# Tests used:
# [1] = tested on: MCC-13; assay: qHTS assay to identify novel small-molecules to repurpose for Merkel cell carcinoma treatment (AID 1296009); conditions: MCC and control cell lines, CellTiter-Glo viability, 72 h; series mostly up to 46 µM; also: nearly all actives have a fitted effect of over 60% in size
# Procedure, shortened: (§1)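 Luminescence from CellTiter-Glo, read 10 min after addition at room temperature, reported viability following a 72 hr, 37 degree celsius treatment with NPC or MIPE compounds in titration; values normalized to plate controls.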
# [2] = tested on: MCC-26; assay: as above; conditions: MCC and control cell lines, CellTiter-Glo viability, 72 h; series mostly up to 46 µM
# Procedure, shortened: as §1
# [3] = tested on: MKL-1; assay: as above; conditions: MCC and control cell lines, CellTiter-Glo viability, 72 h; series mostly up to 46 µM
# Procedure, shortened: as §1
# [4] = tested on: MKL-2; assay: as above; conditions: MCC and control cell lines, CellTiter-Glo viability, 72 h; series mostly up to 46 µM
# Procedure, shortened: as §1
# [5] = tested on: NIH3T3; assay: as above; conditions: MCC and control cell lines, CellTiter-Glo viability, 72 h; at 44.8 µM (top of the series) unless noted
# Procedure, shortened: as §1
# [6] = tested on: UISO; assay: as above; conditions: MCC and control cell lines, CellTiter-Glo viability, 72 h; series mostly up to 46 µM
# Procedure, shortened: as §1
# [7] = tested on: WaGa; assay: as above; conditions: MCC and control cell lines, CellTiter-Glo viability, 72 h; series mostly up to 46 µM
# Procedure, shortened: as §1
# [8] = tested on: C33A; assay: Primary qHTS to identify gynecologic anti-cancer compounds using libraries of approved drugs and bioactive compounds (AID 1345084); conditions: Gynecologic cancer cell panel viability, ATPlite luminescence, 48 h; series mostly up to 57.5 µM; also: nearly all actives have a fitted effect of over 55% in size
# Procedure, shortened: (§2)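 Cells, 1,000 per well, plated 16 h, then exposed 48 h at 37 C to compounds. Viability by ATPlite luminescence after 15 min at room temperature.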
# [9] = tested on: CASKI; assay: as above; conditions: Gynecologic cancer cell panel viability, ATPlite luminescence, 48 h; series mostly up to 57.5 µM
# Procedure, shortened: as §2
# [10] = tested on: Es-2; assay: as above; conditions: Gynecologic cancer cell panel viability, ATPlite luminescence, 48 h; series mostly up to 57.5 µM
# Procedure, shortened: as §2
# [11] = tested on: HeLa; assay: as above; conditions: Gynecologic cancer cell panel viability, ATPlite luminescence, 48 h; series mostly up to 57.5 µM
# Procedure, shortened: as §2
# [12] = tested on: Hek293T; assay: as above; conditions: Gynecologic cancer cell panel viability, ATPlite luminescence, 48 h, control line for the selectivity index; series mostly up to 57.5 µM
# Procedure, shortened: as §2
# [13] = tested on: JEG-3; assay: as above; conditions: Gynecologic cancer cell panel viability, ATPlite luminescence, 48 h; series mostly up to 57.5 µM
# Procedure, shortened: as §2
# [14] = tested on: OV90; assay: as above; conditions: Gynecologic cancer cell panel viability, ATPlite luminescence, 48 h; series mostly up to 57.5 µM
# Procedure, shortened: as §2
# [15] = tested on: PA-1; assay: as above; conditions: Gynecologic cancer cell panel viability, ATPlite luminescence, 48 h; series mostly up to 57.5 µM
# Procedure, shortened: as §2
# [16] = tested on: SKOV3; assay: as above; conditions: Gynecologic cancer cell panel viability, ATPlite luminescence, 48 h; series mostly up to 57.5 µM
# Procedure, shortened: as §2
# [17] = tested on: Tov-21-G; assay: as above; conditions: Gynecologic cancer cell panel viability, ATPlite luminescence, 48 h; series mostly up to 57.5 µM
# Procedure, shortened: as §2
# [18] = tested on: Tov112D; assay: as above; conditions: Gynecologic cancer cell panel viability, ATPlite luminescence, 48 h; series mostly up to 57.5 µM
# Procedure, shortened: as §2
# [19] = Drug repurposing screens with cells derived from glioblastoma tumor samples (AID 1345199); conditions: GBM patient neurospheres viability, ATP luminescence, 48 h; also: nearly all actives have a fitted effect of over 40% in size
# Procedure, shortened: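 Primary testing used CD133+ neurospheres from four GBM patients, seven concentrations, 48 h exposure and ATP-based viability; confirmation added three slower-growing patient lines.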
# [20] = tested on: CAOV3; assay: Primary qHTS to identify gynecologic anti-cancer compounds using libraries of approved drugs and bioactive compounds (AID 1345084); conditions: Gynecologic cancer cell panel viability, ATPlite luminescence, 48 h; series mostly up to 57.5 µM; also: nearly all actives have a fitted effect of over 55% in size
# Procedure, shortened: as §2
# [21] = at 45.9 µM (top of the series), tumour line B
# [22] = at 45.9 µM (top of the series), tumour line D
# [23] = at 46 µM (top of the series), tumour line A
# Potency is read from the fitted curve at half-maximal effect.
smiles,measurement,setting,value
CC(C)(O)C(Cl)(Cl)Cl,Potency,[1],inactive
same,Potency,[2],inactive
same,Potency,[3],inactive
same,Potency,[4],inactive
same,outcome,[5],inactive
same,Potency,[6],inactive
same,Potency,[7],inactive
same,Potency,[8],inactive
same,Potency,[9],inactive
same,Potency,[10],inactive
same,Potency,[11],inactive
same,Potency,[12],inactive
same,Potency,[13],inactive
same,Potency,[14],inactive
same,Potency,[15],inactive
same,Potency,[16],inactive
same,Potency,[17],inactive
same,Potency,[18],inactive
same,"activity, negative = cell killing",[19]; [21],4%
same,"activity, negative = cell killing",[19]; [22],6.2%
CC(C)(C)OC(=O)c1ncn2c1[C@@H]1CCCN1C(=O)c1c(Br)cccc1-2,Potency,[1],inactive
same,Potency,[2],inactive
same,Potency,[3],inactive
same,Potency,[4],inactive
same,outcome,[5],inactive
same,Potency,[6],inactive
same,Potency,[7],inactive
same,Potency,[8],inactive
same,Potency,[20],inactive
same,Potency,[9],inactive
same,Potency,[10],inactive
same,Potency,[11],inactive
same,Potency,[12],inactive
same,Potency,[13],inactive
same,Potency,[14],inactive
same,Potency,[15],inactive
same,Potency,[16],inactive
same,Potency,[17],inactive
same,Potency,[18],inactive
same,"activity, negative = cell killing",[19]; [21],-9.06%
same,"activity, negative = cell killing",[19]; [22],-11.3%
O=C(O)c1nn(Cc2ccc(Cl)cc2Cl)c2ccccc12,Potency,[1],inactive
same,Potency,[2],inactive
same,Potency,[3],inactive
same,Potency,[4],inactive
same,outcome,[5],inactive
same,Potency,[6],inactive
same,Potency,[7],inactive
same,Potency,[8],inactive
same,Potency,[9],inactive
same,Potency,[10],inactive
same,Potency,[11],inactive
same,Potency,[12],inactive
same,Potency,[13],inactive
same,Potency,[15],inactive
same,Potency,[16],inactive
same,Potency,[17],inactive
same,Potency,[18],inactive
same,"activity, negative = cell killing",[19]; [21],-14.7%
same,"activity, negative = cell killing",[19]; [23],-31.3%
CCN1CCCC1CNC(=O)C(O)(c1ccccc1)c1ccccc1 (stereo not given),Potency,[1],inactive
same,Potency,[2],inactive
same,Potency,[3],inactive
same,Potency,[4],inactive
same,outcome,[5],inactive
same,Potency,[6],inactive
same,Potency,[7],inactive
same,Potency,[8],inactive
same,Potency,[9],inactive
same,Potency,[10],inactive
same,Potency,[11],inactive
same,Potency,[12],inactive
same,Potency,[13],inactive
same,Potency,[14],inactive
same,Potency,[15],inactive
same,Potency,[16],inactive
same,Potency,[17],inactive
same,Potency,[18],inactive
CCOP(=S)(OCC)O/N=C(\C#N)c1ccccc1,Potency,[1],inactive
same,Potency,[2],inactive
same,Potency,[3],inactive
same,Potency,[4],inactive
same,outcome,[5],inactive
same,Potency,[6],inactive
same,Potency,[7],inactive
same,Potency,[8],inactive
same,Potency,[20],inactive
same,Potency,[9],inactive
same,Potency,[10],inactive
same,Potency,[11],inactive
same,Potency,[12],inactive
same,Potency,[13],inactive
same,Potency,[14],inactive
same,Potency,[15],inactive
same,Potency,[16],inactive
same,Potency,[17],inactive
same,Potency,[18],inactive
same,"activity, negative = cell killing",[19]; [21],9.02%
same,"activity, negative = cell killing",[19]; [22],-6.28%
COC(=O)C1=CCCN(C)C1,Potency,[1],inactive
same,Potency,[2],inactive
same,Potency,[3],inactive
same,Potency,[4],inactive
same,outcome,[5],inactive
same,Potency,[6],inactive
same,Potency,[7],inactive
same,Potency,[8],inactive
same,Potency,[20],inactive
same,Potency,[9],inactive
same,Potency,[10],inactive
same,Potency,[11],inactive
same,Potency,[12],inactive
same,Potency,[13],inactive
same,Potency,[14],inactive
same,Potency,[15],inactive
same,Potency,[16],inactive
same,Potency,[17],inactive
same,Potency,[18],inactive
same,"activity, negative = cell killing",[19]; [21],-5.77%
same,"activity, negative = cell killing",[19]; [22],-12.9%
same,"activity, negative = cell killing",[19]; [23],-22.4%
O=C(CBr)Nc1ccc(Cl)cc1C(=O)c1ccccc1F,Potency,[1],inactive
same,Potency,[2],inactive
same,Potency,[3],inactive
same,Potency,[4],inactive
same,outcome,[5],inactive
same,Potency,[6],inactive
same,Potency,[7],inactive
same,Potency,[8],inactive
same,Potency,[20],inactive
same,Potency,[9],inactive
same,Potency,[10],inactive
same,Potency,[11],inactive
same,Potency,[12],inactive
same,Potency,[13],inactive
same,Potency,[14],inactive
same,Potency,[15],inactive
same,Potency,[16],inactive
same,Potency,[17],inactive
same,Potency,[18],inactive
O=C(CCCCl)c1ccc(F)cc1,Potency,[1],inactive
same,Potency,[2],inactive
same,Potency,[3],inactive
same,Potency,[4],inactive
same,Potency,[6],inactive
same,Potency,[7],inactive
same,Potency,[8],inactive
same,Potency,[20],inactive
same,Potency,[9],inactive
same,Potency,[10],inactive
same,Potency,[11],inactive
same,Potency,[12],inactive
same,Potency,[13],inactive
same,Potency,[14],inactive
same,Potency,[15],inactive
same,Potency,[16],inactive
same,Potency,[17],inactive
same,Potency,[18],inactive
Nc1ccccc1C(=O)OCC(O)CO (stereo not given),Potency,[1],inactive
same,Potency,[2],inactive
same,Potency,[3],inactive
same,Potency,[4],inactive
same,Potency,[6],inactive
same,Potency,[7],inactive
same,Potency,[8],inactive
same,Potency,[20],inactive
same,Potency,[9],inactive
same,Potency,[10],inactive
same,Potency,[11],inactive
same,Potency,[12],inactive
same,Potency,[13],inactive
same,Potency,[14],inactive
same,Potency,[15],inactive
same,Potency,[16],inactive
same,Potency,[17],inactive
same,Potency,[18],inactive
COP(=O)(OC)OC=C(Cl)Cl,Potency,[1],inactive
same,Potency,[2],inactive
same,Potency,[3],inactive
same,Potency,[4],inactive
same,outcome,[5],inactive
same,Potency,[6],inactive
same,Potency,[7],inactive
same,Potency,[8],inactive
same,Potency,[9],inactive
same,Potency,[10],inactive
same,Potency,[11],inactive
same,Potency,[12],inactive
same,Potency,[13],inactive
same,Potency,[14],inactive
same,Potency,[15],inactive
same,Potency,[16],inactive
same,Potency,[17],inactive
same,Potency,[18],inactive
same,Potency,[19]; tumour line A,7.08 µM (active)
Cc1ccc([N+](=O)[O-])[c]2c1[O][Hg]2,Potency,[1],2.11 µM (active)
same,Potency,[2],1.88 µM (active)
same,Potency,[3],0.133 µM (active)
same,Potency,[4],0.0422 µM (active)
same,Potency,[6],0.335 µM (active)
same,Potency,[7],0.335 µM (active)
same,Potency,[8],4.47 µM (active)
same,Potency,[20],6.31 µM (active)
same,Potency,[9],7.94 µM (active)
same,Potency,[10],5.62 µM (active)
same,Potency,[11],20 µM (active)
same,Potency,[12],5.62 µM (active)
same,Potency,[13],3.55 µM (active)
same,Potency,[14],12.6 µM (active)
same,Potency,[15],2.82 µM (active)
same,Potency,[16],3.98 µM (active)
same,Potency,[17],2 µM (active)
same,Potency,[18],5.62 µM (active)
COc1cc(CC#N)cc(OC)c1OC,Potency,[1],inactive
same,Potency,[2],inactive
same,Potency,[3],inactive
same,Potency,[4],inactive
same,Potency,[6],inactive
same,Potency,[7],inactive
same,Potency,[8],inactive
same,Potency,[20],inactive
same,Potency,[9],inactive
same,Potency,[10],inactive
same,Potency,[11],inactive
same,Potency,[12],inactive
same,Potency,[13],inactive
same,Potency,[14],inactive
same,Potency,[15],inactive
same,Potency,[16],inactive
same,Potency,[17],inactive
same,Potency,[18],inactive
CCCC[N+]1(C)[C@@H]2CC(OC(=O)[C@H](CO)c3ccccc3)C[C@H]1[C@@H]1O[C@@H]12 (stereo not given in full),Potency,[1],inactive
same,Potency,[2],inactive
same,Potency,[3],inactive
same,Potency,[4],inactive
same,Potency,[6],inactive
same,Potency,[7],inactive
same,Potency,[8],inactive
same,Potency,[20],inactive
same,Potency,[9],inactive
same,Potency,[10],inactive
same,Potency,[11],inactive
same,Potency,[12],inactive
same,Potency,[13],inactive
same,Potency,[14],inactive
same,Potency,[15],inactive
same,Potency,[16],inactive
same,Potency,[17],inactive
same,Potency,[18],inactive
same,"activity, negative = cell killing",[19]; [21],-7.47%
O=C(O)Cc1ccccc1,Potency,[1],inactive
same,Potency,[2],inactive
same,Potency,[3],inactive
same,Potency,[4],inactive
same,outcome,[5],inactive
same,Potency,[6],inactive
same,Potency,[7],inactive
same,Potency,[8],inactive
same,Potency,[9],inactive
same,Potency,[10],inactive
same,Potency,[11],inactive
same,Potency,[12],inactive
same,Potency,[13],inactive
same,Potency,[15],inactive
same,Potency,[16],inactive
same,Potency,[17],inactive
same,Potency,[18],inactive
same,"activity, negative = cell killing",[19]; [21],-8.63%
same,"activity, negative = cell killing",[19]; [22],-22.9%
same,"activity, negative = cell killing",[19]; [23],-19.6%
